Compounds without any hit were thinned out: in the full panel of roughly 83,000, 20% have a hit.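 Note: values are percent growth. 100 is the growth of untreated cells, values between 100 and 0 indicate rising inhibition; between -100 and 0 indicates cell death.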 Active and inactive are the calls of the source. How the source made its calls: active means growth percent below 10; inactive means the rest.
Tests used:
Assay in all cases: NCI-60 one-dose screen, 48 h (100 = growth as untreated, 0 = no growth, -100 = all killed)
Conditions in all cases: 10 µM unless noted
HCT-15 colon = tested on: HCT-15 colon
HT29 colon = tested on: HT29 colon
SNB-75 CNS = tested on: SNB-75 CNS
U251 CNS = tested on: U251 CNS
PC-3 prostate = tested on: PC-3 prostate
SK-MEL-5 melanoma = tested on: SK-MEL-5 melanoma
UACC-62 melanoma = tested on: UACC-62 melanoma
LOX IMVI melanoma = tested on: LOX IMVI melanoma
SK-MEL-28 melanoma = tested on: SK-MEL-28 melanoma
SNB-19 CNS = tested on: SNB-19 CNS

Measured: growth

CCCCNC(=O)CC1=C(C)/C(=C/c2[nH]c(-c3ccc[nH]3)cc2OC)N=C1C
active: HCT-15 colon 2.62% | HT29 colon 9.63% | PC-3 prostate 6.07% | SK-MEL-5 melanoma 1.34% | UACC-62 melanoma -28.9% | LOX IMVI melanoma -36.9%
inactive: SNB-75 CNS 65.3% | U251 CNS 28.7% | SK-MEL-28 melanoma 31%

CCC1=C[C@@H]2C[C@]3(C(=O)OC)c4[nH]c5ccccc5c4CC[N@+](CC(=O)Nc4cc5c(cc4OC)N(C)[C@H]4[C@@](O)(C(=O)OC)[C@H](OC(C)=O)[C@]6(CC)C=CCN7CC[C@]54[C@@H]76)(C2)[C@H]13
inactive: HCT-15 colon 108% | HT29 colon 109% | SNB-75 CNS 98.8% | U251 CNS 97.3% | PC-3 prostate 93.2% | SK-MEL-5 melanoma 101% | UACC-62 melanoma 97.7% | LOX IMVI melanoma 99.1% | SK-MEL-28 melanoma 109%

N#CSCC1CC(O)(c2ccccc2)CC(c2ccc(F)cc2)O1 (stereo not drawn)
active: HT29 colon -0.0912% | SNB-75 CNS -25.8% | U251 CNS -51.2% | LOX IMVI melanoma -46.8%
inactive: HCT-15 colon 16.5% | PC-3 prostate 25.8% | SK-MEL-5 melanoma 22.1% | UACC-62 melanoma 11.4% | SK-MEL-28 melanoma 43.9%

Cc1ccc(/C=C2\COc3ccc(O)cc3C2=O)cc1
inactive: HCT-15 colon 70.8% | HT29 colon 57.7% | SNB-75 CNS 84.6% | U251 CNS 69.9% | PC-3 prostate 86% | SK-MEL-5 melanoma 97.7% | UACC-62 melanoma 86.1% | LOX IMVI melanoma 57% | SK-MEL-28 melanoma 103%

O=C1/C(=C/c2ccccc2O)CC/C1=C\c1ccccc1O
active: PC-3 prostate 8.94%
inactive: HCT-15 colon 35.1% | HT29 colon 99.6% | SNB-75 CNS 77.2% | U251 CNS 69.1% | SK-MEL-5 melanoma 77.9% | UACC-62 melanoma 36.6% | LOX IMVI melanoma 45.9% | SK-MEL-28 melanoma 96.8%

CC(C)C1=NOC(=O)C1=Cc1cn(-c2ccccc2)nc1-c1ccc(F)cc1
active: LOX IMVI melanoma 6.17%
inactive: HCT-15 colon 61.4% | HT29 colon 28.8% | SNB-75 CNS 70.6% | U251 CNS 51.3% | PC-3 prostate 38.5% | SK-MEL-5 melanoma 78.9% | UACC-62 melanoma 75.5% | SK-MEL-28 melanoma 82.7%

CNC(=O)c1ccccc1Oc1nc(Nc2cc(OC)c(OC)c(OC)c2)ncc1Br
inactive: HCT-15 colon 59.9% | HT29 colon 45.1% | SNB-75 CNS 53.1% | U251 CNS 57.6% | PC-3 prostate 61.4% | SK-MEL-5 melanoma 80% | UACC-62 melanoma 50.7% | LOX IMVI melanoma 21.8% | SK-MEL-28 melanoma 80.5%

CN1CCN(c2cc(Nc3cc(C4CC4)[nH]n3)nc(Nc3ccc(CC(=O)NCc4cccc(F)c4)cc3)n2)CC1
active: HT29 colon 8.1% | SNB-75 CNS -56% | LOX IMVI melanoma -28.4%
inactive: HCT-15 colon 56.5% | U251 CNS 26% | PC-3 prostate 47.4% | SK-MEL-5 melanoma 68.6% | UACC-62 melanoma 32.7% | SK-MEL-28 melanoma 25.8%

N#Cc1nc(-c2ccc(F)cc2)oc1S(=O)(=O)N1CCOCC1
active: HCT-15 colon -29.9% | LOX IMVI melanoma 8.36%
inactive: HT29 colon 36.5% | SNB-75 CNS 91.2% | U251 CNS 98.9% | PC-3 prostate 91% | SK-MEL-5 melanoma 82.6% | UACC-62 melanoma 89.9% | SK-MEL-28 melanoma 85.7%

Cc1ccc(-c2nc(N3CCCNCC3)c3oc(-c4ccc(C)cc4)nc3n2)cc1
inactive: SNB-75 CNS 97.7% | SK-MEL-5 melanoma 88.1% | UACC-62 melanoma 92% | SK-MEL-28 melanoma 89.8%
active: HCT-15 colon -72.9% | HT29 colon -87.1% | U251 CNS -92.4% | PC-3 prostate -89.5% | LOX IMVI melanoma -79.3%

Cc1c(-c2ccc(O)cc2)n(Cc2ccc(OCCN3CCCCCC3)cc2)c2ccc(O)cc12
inactive: HCT-15 colon 20.5% | HT29 colon 59.4% | SNB-75 CNS 43.4% | U251 CNS 56.4% | PC-3 prostate 76.8% | SK-MEL-5 melanoma 57.2% | UACC-62 melanoma 98.3% | LOX IMVI melanoma 39.4% | SK-MEL-28 melanoma 92.6%

CCCCCCCCCCCCCCCCCCOc1ccccc1CC(=O)OCC[N+](C)(C)C
inactive: HCT-15 colon 57.5% | SK-MEL-5 melanoma 25.3% | UACC-62 melanoma 18.6% | LOX IMVI melanoma 29.3% | SK-MEL-28 melanoma 64.8%
active: HT29 colon 8.73% | SNB-75 CNS -16.4% | U251 CNS -76.6% | PC-3 prostate 5.84%

CC(C)c1ccc(Cc2cnc(NC(=O)c3cc(Br)cs3)s2)cc1
active: HT29 colon 7.43% | SNB-75 CNS -3.65%
inactive: HCT-15 colon 21.6% | U251 CNS 18.6% | PC-3 prostate 26.7% | SK-MEL-5 melanoma 10.1% | UACC-62 melanoma 42.5% | LOX IMVI melanoma 41.3% | SK-MEL-28 melanoma 53.5%

NC(=O)c1cc(I)ccc1NC(=O)/C=C/c1ccccc1
inactive: HCT-15 colon 24.5% | HT29 colon 22.1% | SNB-75 CNS 30.1% | U251 CNS 21.8% | PC-3 prostate 15.4% | SK-MEL-5 melanoma 24.5% | UACC-62 melanoma 64.9% | LOX IMVI melanoma 35.1% | SK-MEL-28 melanoma 12%

O=S(=O)(Nc1ccc(F)cc1F)c1ccc(-c2cnc(C3CC3)o2)cc1
active: SNB-75 CNS -13.1% | SK-MEL-5 melanoma 6.16%
inactive: HCT-15 colon 23.7% | HT29 colon 14% | U251 CNS 26.6% | PC-3 prostate 42.5% | UACC-62 melanoma 27.4% | LOX IMVI melanoma 41.5%

CC(C)(C)[Si](C)(C)OC1[C@@H](CNC(=O)NC(=O)NC(N)=O)O[C@@H](n2cnc3c(NC(=O)Nc4ccccc4)ncnc32)[C@H]1O[Si](C)(C)C(C)(C)C (stereo partly drawn)
inactive: HCT-15 colon 94.8% | HT29 colon 10.5% | SNB-75 CNS 84.1% | U251 CNS 69.1% | PC-3 prostate 41.5% | SK-MEL-5 melanoma 91.8% | UACC-62 melanoma 87.8% | LOX IMVI melanoma 56% | SK-MEL-28 melanoma 63.5%

CCCC/C(CC)=N\NS(=O)(=O)c1ccc([N+](=O)[O-])cc1
inactive: HCT-15 colon 107% | HT29 colon 106% | SNB-75 CNS 90.4% | U251 CNS 88.6% | PC-3 prostate 84.5% | SK-MEL-5 melanoma 98.2% | UACC-62 melanoma 98.5% | LOX IMVI melanoma 94.2% | SK-MEL-28 melanoma 108%

O=C1NC(=C(Cl)Cl)/C(=N\S(=O)(=O)NCc2ccccc2)N1
inactive: HCT-15 colon 105% | HT29 colon 108% | SNB-75 CNS 84.6% | U251 CNS 91% | PC-3 prostate 95.6% | SK-MEL-5 melanoma 96.6% | UACC-62 melanoma 85.5% | LOX IMVI melanoma 93.8% | SK-MEL-28 melanoma 103%

CCNCCNc1cc(-c2ccc(C(F)(F)F)cc2)c(C#N)c2nc3ccccc3n12
active: HCT-15 colon -75.4% | HT29 colon -61.7% | SNB-75 CNS -95.5% | U251 CNS -87.1% | PC-3 prostate -72.6% | SK-MEL-5 melanoma -91.8% | UACC-62 melanoma -74.4% | LOX IMVI melanoma -95.4% | SK-MEL-28 melanoma -86.4%

O=C1/C(=C\c2ccc3nccnc3c2)SC(=S)N1CCc1ccc(O)cc1
inactive: HCT-15 colon 78.3% | HT29 colon 112% | SNB-75 CNS 66% | U251 CNS 99.3% | PC-3 prostate 89.7% | SK-MEL-5 melanoma 98.7% | UACC-62 melanoma 84.5% | LOX IMVI melanoma 79.4% | SK-MEL-28 melanoma 103%

CCN(CC)CCn1c2ccc(OC)cc2c2sc3cc(OC)ccc3c(=O)c21
active: HCT-15 colon 8.79% | HT29 colon 0.172% | LOX IMVI melanoma -75%
inactive: SNB-75 CNS 85.9% | U251 CNS 20.5% | PC-3 prostate 25.6% | SK-MEL-5 melanoma 57% | UACC-62 melanoma 47.2% | SK-MEL-28 melanoma 29.7%

COc1c(B(O)O)cccc1-c1cc(C)c2c(ccc3[nH]ncc32)n1
active: SNB-75 CNS -29.9%
inactive: HCT-15 colon 95.2% | HT29 colon 88.2% | U251 CNS 87.8% | PC-3 prostate 84.3% | SK-MEL-5 melanoma 88.9% | UACC-62 melanoma 98.8% | LOX IMVI melanoma 56.9% | SK-MEL-28 melanoma 116%

COC1=CC(c2ccc[nH]2)=N/C1=C\c1[nH]c(C)c(CC(=O)OCc2ccccc2)c1CCC(=O)OCc1ccccc1
active: HCT-15 colon -56.7% | HT29 colon 0.828% | SNB-75 CNS -6.6% | U251 CNS -71.4% | PC-3 prostate -40.3% | SK-MEL-5 melanoma -93.8% | UACC-62 melanoma -69.7% | LOX IMVI melanoma -80.7% | SK-MEL-28 melanoma -52.4%

COc1ccc(/C=N/C2=C(C#N)C(c3ccccc3)c3ccc4ccccc4c3O2)cc1 (stereo not drawn)
active: HT29 colon 6.29% | PC-3 prostate 8.18%
inactive: HCT-15 colon 15.8% | SNB-75 CNS 15.5% | U251 CNS 18.5% | SK-MEL-5 melanoma 16.3% | UACC-62 melanoma 15.8% | LOX IMVI melanoma 29.5% | SK-MEL-28 melanoma 41.4%

C#Cc1c2c(c(OC)c3c1OCO3)[C@H]([C@H]1OC(=O)c3c1ccc(OC)c3OC)N(C)CC2
inactive: HCT-15 colon 60.7% | HT29 colon 60.7% | SNB-75 CNS 85.8% | U251 CNS 87.9% | PC-3 prostate 76.5% | SK-MEL-5 melanoma 93.4% | UACC-62 melanoma 75.6% | LOX IMVI melanoma 79.7%

COc1ccc(Nc2ncc(Br)c(NCCCNC(=O)C3CCCC3)n2)cc1
inactive: HCT-15 colon 37.1% | HT29 colon 47.5% | SNB-75 CNS 51.1% | U251 CNS 27.2% | PC-3 prostate 44% | SK-MEL-5 melanoma 67.5% | UACC-62 melanoma 46.2% | LOX IMVI melanoma 11% | SK-MEL-28 melanoma 57.2%

CCOC(=O)C/C(=N\Nc1cc(=O)[nH]c2ccc(Br)cc12)C(=O)OCC
inactive: HCT-15 colon 99.3% | HT29 colon 107% | SNB-75 CNS 88.2% | SNB-19 CNS 99.5% | U251 CNS 108% | PC-3 prostate 87.4% | LOX IMVI melanoma 94.4% | SK-MEL-28 melanoma 107%

CCOC(=O)[C@@H]1CSC(CC)=C(C(=O)O)N1
inactive: HCT-15 colon 104% | HT29 colon 111% | SNB-75 CNS 115% | U251 CNS 94.6% | SK-MEL-5 melanoma 103% | UACC-62 melanoma 94.4% | LOX IMVI melanoma 104% | SK-MEL-28 melanoma 101%
active: PC-3 prostate -9.62%

COc1cc(-c2nc3sccn3c2-c2ccnc(NCCNS(=O)(=O)c3ccccc3)n2)ccc1F
inactive: HCT-15 colon 52.1% | HT29 colon 24.6% | SNB-75 CNS 59.4% | U251 CNS 61% | PC-3 prostate 30.9% | SK-MEL-5 melanoma 19% | UACC-62 melanoma 25.8% | LOX IMVI melanoma 41.4% | SK-MEL-28 melanoma 63.7%

Source: PubChem BioAssay (NCI)
